# This is a sample that favours compounds with a hit; in the whole collection about 7.4% have one here.
# Rab9 prom act: activates the Rab9 promoter; Huh7 Rab9 promoter-luciferase reporter, luminescence, 24 h; Potency, µM (titrated, usually from 9.22 µM), for inactives: at the highest dose activation, negative = inhibition, hits mostly activators; 2.8% of 320,000 active; AID 485297; also: % of control where 0% means no effect; nearly all actives have a fitted effect of over 60% in size
#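 Luciferase signal after 10 min detection reagent at ambient indicates Rab9 promoter upregulation; stably transfected Huh7 cells were treated 24 h with compound in DMSO at 37 °C, 5% CO2.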
# KinaseGlo FLuc: blocks Kinase-Glo luciferase, a counter-screen artifact. Q27757. Kinase-Glo luciferase, ATP luminescence, 8 min. Potency, µM (top dose mostly 38.3 µM), for the others: at the highest dose activity change, negative = inhibition, usual class: inhibitors. 0.28% of 200,000 active. AID 1379; also: % is scaled to controls: 0 for no effect and ±100 for the full control effect; nearly all actives have a fitted effect of over 60% in size
#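 Kinase-Glo luciferase light output from ATP and luciferin was measured with 10 uM ATP, within the enzyme's linear range. Buffer: 50 mM imidazole pH 7.2, 50 mM KCl, 7 mM MgCl2, 0.01% Tween 20, 0.05% BSA; luminescence read after 8 min at ambient temperature.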
# FLuc counter: counter-screen for miR-21 project: firefly luciferase inhibitors or activators. AID 588342. Potency, µM (titrated, usually from 57.5 µM), without a hit: top-dose activity change, negative = inhibition, usual class: inhibitors. 6.9% of 360,000 active. P08659. purified FLuc, Km substrates, luminescence inhibition;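 also: plate controls were vehicle for no effect and reference inhibitor for full effect; nearly all actives have a fitted effect of over 55% in size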
# Target sequence (P08659 whole entry, looked up): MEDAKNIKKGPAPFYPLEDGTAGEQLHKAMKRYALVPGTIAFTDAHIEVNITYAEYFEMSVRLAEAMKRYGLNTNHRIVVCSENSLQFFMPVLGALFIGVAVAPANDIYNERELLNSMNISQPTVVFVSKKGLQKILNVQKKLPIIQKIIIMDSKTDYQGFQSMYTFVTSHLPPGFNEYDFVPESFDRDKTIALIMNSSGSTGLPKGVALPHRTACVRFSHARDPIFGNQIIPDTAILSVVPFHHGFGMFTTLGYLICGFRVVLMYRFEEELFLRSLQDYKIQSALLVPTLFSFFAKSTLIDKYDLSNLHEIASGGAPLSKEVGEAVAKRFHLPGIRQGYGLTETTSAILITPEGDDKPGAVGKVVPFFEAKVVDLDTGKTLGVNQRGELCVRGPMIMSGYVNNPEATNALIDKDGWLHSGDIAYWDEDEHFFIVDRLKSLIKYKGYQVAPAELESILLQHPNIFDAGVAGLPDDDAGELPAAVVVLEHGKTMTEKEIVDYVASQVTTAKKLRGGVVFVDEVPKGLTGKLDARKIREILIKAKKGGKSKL
#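 Biochemical qHTS of compounds, final roughly 60 µM downward over six points, against 10 nM purified firefly luciferase using Km concentrations of substrates (10 uM D-luciferin, 10 uM ATP) in Tris acetate pH 7.5 buffer; luminescence output.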
# ELG1 genotox: induces genotoxicity in HEK293T cells with luciferase-tagged ELG1; HEK293T ELG1-luciferase reporter, luminescence, 16 h; Potency, µM (titrated, usually from 46 µM), for inactives: at the highest dose activity change, positive = activation, hits mostly activators; 1.3% of 330,000 active; also: % of control where 0% means no effect; nearly all actives have a fitted effect of over 60% in size
#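 Screening used a luciferase reporter fused to human ELG1 in HEK293T cells. Luminescence was read on a CCD plate imager after 16 hr exposure and 30 min ONE-Glo incubation.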
# SMN2 splice up: increases expression of the SMN2 splice variant | HEK293 SMN2-luciferase splicing reporter, luminescence, 30-36 h | Potency, µM (series often up to 46.1 µM), without a hit: at the highest dose activity change, positive = activation, hits mostly activators | 2.8% of 210,000 active; also: % of control where 0% means no effect; nearly all actives have a fitted effect of over 55% in size
#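 qHTS luciferase splicing reporter: luminescence rises when SMN2 exon 7 is included in transfected HEK293 cells. Compound exposure lasted 30-36 h at 37C, with 4.5 mM final sodium butyrate as control, followed by a ONE-Glo read.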
# NPC1 prom act: activators of NPC1 promoter; Huh7 NPC1 promoter luciferase reporter, 24 h; Potency, µM (top dose mostly 9.22 µM), for inactives: top-dose activation, hits mostly activators; 2.4% of 320,000 active; AID 485313; also: % of control where 0% means no effect; nearly all actives have a fitted effect of over 60% in size
#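 Huh7 reporter cells (NPC1 promoter driving luciferase) are dosed with compound for 24 h at 37 °C, 5% CO2; luciferase detection reagent is then added and luminescence measured after 10 min at ambient temperature.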
# Active calls of the source: *; ? = inconclusive; · = not tested or not shown. Calls follow the shape of the dose curve; as a rule, active = well fitted curve in the direction sought with a large enough effect; inconclusive = small, poorly fitted or top-dose-only effect, or another doubt; inactive = no such curve, though single readings can be large; an effect the other way counts as inactive or inconclusive. Potency is read from the fitted curve at half-maximal effect.
SMILES,Rab9 prom act,KinaseGlo FLuc,FLuc counter,ELG1 genotox,SMN2 splice up,NPC1 prom act
O=C1CCC=C1C(O)c1ccc(Cl)cc1 (configuration not stated),·,1%,·,·,4%,·
CCOC(=O)C1CCN(C(=O)Nc2ccc3nc(-c4ccco4)c(-c4ccco4)nc3c2)CC1,0%,1%,?,-5%,4%,0%
C=CC(C)(O)CC1[C@@]2(C)CCCC(C)(C)C2CC[C@]1(C)O (some centres not stated),·,-3%,·,·,-13%,·
O=C(O)c1cc(N/N=C/c2ccc3c(c2)OCO3)ccc1Cl,0.1µM*,-2%,0.76µM*,?,4.5µM*,0.28µM*
COc1ccc(N=C2O/C(=C/c3sc(=S)n(CC4CCCO4)c3O)N=C2C#N)cc1 (configuration not stated),7%,·,2.4µM*,-8%,·,13%
Fc1ccc(-c2onc3ccc(C4OCCO4)cc23)cc1,6%,0%,8.5µM*,-5%,-12%,6%
COc1cccc(C2CC(=O)N(c3ccc(F)cc3)C3=C2C(=O)OC3)c1OC (configuration not stated),·,·,2%,·,14%,·
C#CCNC(=O)/C=C/c1ccc(C)cc1,4µM*,-5%,11µM*,?,13µM*,3.2µM*
Nc1nc2ccc(C(=O)Nc3ccccc3)cc2s1,3.2µM*,·,19µM*,?,·,3.5µM*
O=C(NCc1ccc(F)cc1)c1ccc2c(Cl)c3c(nc2c1)CCCC3,·,·,-2%,·,-15%,·
CCCn1c(C)nc2c(NC(C)CN(C)C)nc(C)nc21 (configuration not stated),·,-4%,·,·,-3%,·
Cc1ccc(-c2cc(C(=O)NCC3CCCO3)c3ccccc3n2)cc1C (configuration not stated),3%,3%,6.7µM*,-6%,16%,6%
COc1ccc(OC)c(C2Nc3nc4ccccc4n3C(C)=C2C(=O)Nc2ccc(C)cc2C)c1 (configuration not stated),-6%,-2%,6%,1%,7.9µM*,-7%
Cc1nc2ccc(C(=O)Nc3ccc4nc[nH]c4c3)cc2[nH]1,-4%,·,?,-2%,·,1%
O=c1oc2ccccc2cc1-c1csc(Nc2nc3c(F)cccc3s2)n1,-2%,-3%,-19%,3%,-28%,16%
CCc1cccc(C)c1NC(=O)Cn1nnc(-c2nc(-c3ccccc3F)no2)c1N,·,·,-1%,·,·,·
Cc1c(Cl)cccc1NC(=O)Cn1nc(C(F)(F)F)c2c1CCC2,·,·,-2%,·,-11%,·
CCc1ccc(CNC(=O)c2ccc3c(c2)nc2n3CCOC2)cc1,·,·,-11%,·,·,·
O=C(c1cc(-c2cccs2)on1)N1CCN(c2ccc(F)cc2)CC1,1%,1%,24µM*,-7%,-53%,3%
Cc1cc(NC(=O)c2cc(CC(C)C)on2)no1,3%,-1%,11µM*,13µM*,21%,2%
COc1ccc(C(=O)C[n+]2cccc3cc(OC)ccc32)cc1,-6%,·,3%,-7%,·,-3%
C=CCc1cccc2cc(-c3nc4ccc(C)cc4[nH]3)c(=O)oc12,·,·,-17%,·,·,·
CCCOc1cccc(C(=O)Nc2cc(-c3ccccc3)no2)c1,·,·,6µM*,·,14µM*,·
N#Cc1ccccc1Cn1c(=O)n(-c2ccc(F)c(Cl)c2)c(=O)c2sccc21,·,·,-4%,·,6%,·
C=CCSc1cc(C)nc2c(-c3ccccc3)c(C)nn12,2%,·,12µM*,3%,·,-4%
O=C(O)CSc1cc(C(=O)c2ccccc2O)cn2c(=O)c3c4c(sc3nc12)CCCC4,2%,·,4.3µM*,12%,·,1%
Cc1ccnc(NC(=O)c2ccccc2NC(=O)C(C)(C)C)c1,-4%,0%,4%,-3%,9%,-18%
Cc1ccc(N(CC(=O)Nc2ccc(Br)c(C)c2)S(=O)(=O)c2cccs2)cc1,·,·,0%,·,-13%,·

# Source: PubChem BioAssay (National Center for Advancing Translational Sciences (NCATS))
